Shown are actives, neighbours in structure and some others; about 4% of the full set was active somewhere.
HIF-2a inh = inhibitors of HIF-2a; 786-0 RCC cells HIF-2a reporter, luciferase luminescence, overnight; inhibition, % at 18.8 µM; actives 0.72% (n = 360,000); AID 624352;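 active = inhibition of the luminescence signal of 40% or more relative to plate controls, in a single-dose primary screen at 18.75 µM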
TROY signal inh = blocks TROY-dependent signaling in reporter cells. Q293 LMP1-TROYcd NF-kB luciferase reporter, 4 h. inhibition, % at 10 µM. actives 0.98% (n = 360,000);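 active = compounds whose plate-normalised and pattern-corrected inhibition of the luciferase reporter signal at the single screening dose is 50% or more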
TWEAK-Fn14 inh = TWEAK-Fn14 signaling inhibition; TWEAK-stimulated Fn14 reporter cells, luciferase luminescence, 8 h; inhibition, % at 10 µM; actives 2% (n = 360,000); AID 1159606; in the data active = inhibition above about 50%
CF NFkB block = blocks PAF-induced NF-kB reporter in cystic fibrosis cells; KKLEB NF-kB-GFP reporter, GFP fluorescence overnight; inhibition, % at 5 µM; actives 0.86% (n = 360,000);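 active = at least 50% inhibition at 5 µM, scaled per plate between neutral and stimulator controls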;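 note: PAF is a Pseudomonas aeruginosa culture filtrate used as stimulus; plate controls were PAF-stimulated DMSO wells for no effect and unstimulated DMSO wells for full effect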
Peg3 prom inh = inhibitors of Peg3 promoter. HeLa PEG-Prom luciferase reporter, luminescence, overnight. inhibition, % at 20 µM. actives 1.7% (n = 360,000);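 active = inhibition of at least 50% at 20 µM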
KKLEB tox = reduces viability of KKLEB cystic fibrosis airway cells. actives 0.36% (n = 360,000). KKLEB CF airway cells viability, ATPlite luminescence, overnight; active compounds read low; cells stimulated with P. aeruginosa culture filtrate. activity change (cytotoxicity), % at 5 µM;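 active = corrected activity change at or below -50% at 5 µM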
The depositor's hits bear a star; · = not tested or not shown; ! = not confirmed by another sample.

SMILES	HIF-2a inh	TROY signal inh	TWEAK-Fn14 inh	CF NFkB block	Peg3 prom inh	KKLEB tox
CCOC(=O)c1c(NC(=O)CSc2nnc(-c3c[nH]c4ccccc34)n2C)sc2c1CCCC2	5	27	56*	6	20	-22
O=C(N=C1SC2CS(=O)(=O)CC2N1c1ccccc1C(F)(F)F)C1CCCO1 (centres undefined)	-5	-9	25	-9	-8	0
Oc1ccc(C[C@H]2CN([C@@H](Cc3ccc(O)cc3)CN3CCC[C@@H]3CN3C(=S)NC[C@@H]3Cc3ccccc3)C(=S)N2CCc2ccccc2)cc1	-9	19	11	27	33	-8
c1ccc2c(c1)CCN(c1nc3cc4c(cc3s1)OCO4)C2	-178	2	58*	1	-271	-20
O=C(COc1ccccc1)NC(=S)N1CCc2ccccc21	-123	-12	-11	-5	-91	1
Cc1cccc(OCC(O)Cn2c(=N)n(Cc3ccccc3)c3ccccc32)c1 (centres undefined)	16	5	-12	-4	2	-5
Cn1nnnc1SCc1cn2cccnc2n1	15	·	87*	-10	8	4
COC(=O)[C@]1(C)N[C@H](c2ccc(SC3CCCCC3)c(OC)c2)[C@@H]2C(=O)N(C)C(=O)[C@@H]21	4	-7	-7	18	1	-3
O=S(=O)(Cc1nnnn1-c1ccc(Br)cc1)c1ccccc1	2	-5	2	-14	8	10
CCC(CC)NC(=O)c1cc2c(C)nn(Cc3ccccc3Cl)c2s1	1	·	74*	9	43	-2
COc1ccccc1/C=C1\SC(=S)N(CCC(=O)NNC(=O)c2ccccc2OC)C1=O	44*	44	46	-10	9	0
Cc1ccc2nc(NC(=O)c3ccc(OCC4CCCO4)cc3)sc2c1 (centres undefined)	-170	37	90*	-18	-40	1
N/C(=N\OC(=O)/C=C/c1ccc(Br)cc1)c1ccccn1	-112	52*	66*	13	-59	-2
N#C/C(=C\c1ccc([N+](=O)[O-])o1)C(=O)Nc1ccc(F)cc1	-33	-23	-11	4	53*	4
CCOC(=O)C(CC)c1cc2n(c(=O)c1C#N)CCC21OCCO1 (centres undefined)	-4	4	8	-18	3	3
COc1ccc(C(=O)N=c2nc3ccccn3s2)cc1	46*	79*	97*	-9	-39	-48
CCOC(=O)c1cc(C)sc1NC(=O)C(c1ccccc1)c1ccccc1	12	-15	0	24	19	-21
CN(Cc1ccccc1)C(=O)[C@@H]1CCCN1C(=O)[C@@H]1CCCN1C(=O)OC(C)(C)C	-4	0	-6	·	·	·
CCn1c(NC(=O)Nc2ccccc2OC)nc2ccccc21	-11	·	62*	-4	-9	2
Nc1ncnc2c1ncn2[C@@H]1O[C@H](C(=O)N2CCN(c3ccc(Cl)cn3)CC2)[C@@H](O)[C@H]1O	14	0	-2	-23	-4	4
C[C@@H]1CC=C[C@H]2[C@H]1C(=O)N(Cc1ccccc1)[C@H]2c1ccoc1	19	5	22	28	-48	-5
COc1ccc(CCNC(=O)c2cc3c(=O)n4ccccc4nc3n(CCCN3CCOCC3)c2=N)cc1	17	-11	-3	21	14	-12
CCCn1c(SCC(=O)Nc2cccc(S(=O)(=O)NC3=NCCCCC3)c2)nc2ccccc2c1=O	9	57*	78*	-4	28	0
CC(=O)NCCc1ccc(C(=O)COC(=O)c2ccc(C)s2)cc1	-14	-16	-21	-18	-57	4
Cc1cccc(OCC(O)Cn2c(=N)n(CCN3CCCCC3)c3ccccc32)c1 (centres undefined)	25	-15	-43	14	95*	-14
SMILES	HIF-2a inh	TROY signal inh	TWEAK-Fn14 inh	CF NFkB block	Peg3 prom inh	KKLEB tox
N#Cc1ccc(NC(=O)Cn2cnc(S(=O)(=O)N3CCCC3)c2)cc1	5	8	11	1	11	5
CC(OC(=O)c1ccccc1NCCO)C(=O)NC1CCCCC1C (centres undefined)	2	6	-1	-27	-10	13
Clc1ccc(-c2nc(-c3ccccn3)no2)cc1Cl	-50	29	80*	-16	5	-25
Cc1cc(C)c2nc(Nc3nc(-c4ccccc4)cc(=O)[nH]3)nc(C)c2c1	-92	-44	-38	-21	-43	-10
Cn1c2ccsc2c2ncn(Cc3ccccc3F)c(=O)c21	-102	-29	-9	-5	-66	0
O=C(Cc1ccc(Cl)cc1)Nc1nc2ccccc2[nH]1	-42	-55	5	15	-28	-17
COc1ccccc1N(CC(=O)NCc1ccc2c(c1)OCO2)C(=O)CCC(=O)Nc1nccs1	8	-1	-20	3	17	1
CC(C)CCOc1ccc(C(=O)NN2C(=O)NC3(CCCCC3)C2=O)cc1	2	-42	-18	5	-2	-2
Cc1cc(NCCCn2ccnc2)n2ncc(-c3ccc(Cl)cc3)c2n1	-162	70*	68*	55*	-55	-55*
Cc1c(C(C)(C)C)sc(=NC(=O)c2ccccc2O)n1C	-247	56*	47	20	-295	-9
O=C(CN1C(=O)NC(c2ccccc2)(c2ccccc2)C1=O)NCC(=O)Nc1ccc(F)cc1	15	-4	10	17	2	-2
COc1cccc(C(=O)OCC(=O)NC23CC4CC(CC(C4)C2)C3)c1	10	-13	-2	5	-11	-3
Cc1cccc(NC(=O)N2CCCc3ccccc32)c1C	-13	75*	51*	-17	2	9
CCN(Cc1ccc2c(c1)OCO2)C(=O)/C=C/c1cccc(Br)c1	-81	-37	-33	3	-53	-12
CCOC(=O)c1[nH]c2cc3c(cc2c1NC(=O)CN1CCCC1)OCO3	12	6	-7	11	6	-6
CCOc1ccc(NC(=O)CN2CCN(C(=O)C3CCCO3)CC2)cc1 (centres undefined)	11	-4	93*	-24	-6	5
CCC(=O)NC(c1cccs1)c1ccc2cccnc2c1O (centres undefined)	4	11	3	6	45	10
Cc1ccc(CNC(=O)C2CC3Cn4c(nc5ccccc54)C3N2C)o1 (centres undefined)	13	0	-5	-5	-5	-2
COC(=O)c1ccc(/C=C/C(=O)OCC(=O)Nc2sccc2C(N)=O)cc1	6	45	68*	30	89*	0
Cc1ccc2cc(CCNS(=O)(=O)c3ccc(F)cc3)c(=O)[nH]c2c1C	-3	56*	59*	-20	6	6
CCN(CC)c1ccc(/C=N/NC(=O)CNC(=O)C2COc3ccccc3O2)c(O)c1 (centres undefined)	-3	-8	-5	12	50*	-30
N/C(=N\OC(=O)/C=C/c1ccccc1Cl)c1ccccn1	-22	68*	75*	6	-53	-25
O=C(NCc1ccccc1)c1ccc(-c2cn[nH]c2)c2ccoc12	-171	-11	-22	54*	-171	-67*

Assay outcomes from PubChem.
